Experiments:
Experiment in all cases: log2 ratio of Biotin-Ahx-Ub-VS probe labelling (fragment/DMSO); higher = less target engagement (more negative = stronger competition), active = hit call of the paper (q ≤ 0.05, log2 ratio ≤ -1)
Details in all cases: compound concentration: 200 uM; treatment time: 3 h
ALG13 = molecular target: T1, ALG13 (UniProt Q9NP73)
T1 sequence (whole entry): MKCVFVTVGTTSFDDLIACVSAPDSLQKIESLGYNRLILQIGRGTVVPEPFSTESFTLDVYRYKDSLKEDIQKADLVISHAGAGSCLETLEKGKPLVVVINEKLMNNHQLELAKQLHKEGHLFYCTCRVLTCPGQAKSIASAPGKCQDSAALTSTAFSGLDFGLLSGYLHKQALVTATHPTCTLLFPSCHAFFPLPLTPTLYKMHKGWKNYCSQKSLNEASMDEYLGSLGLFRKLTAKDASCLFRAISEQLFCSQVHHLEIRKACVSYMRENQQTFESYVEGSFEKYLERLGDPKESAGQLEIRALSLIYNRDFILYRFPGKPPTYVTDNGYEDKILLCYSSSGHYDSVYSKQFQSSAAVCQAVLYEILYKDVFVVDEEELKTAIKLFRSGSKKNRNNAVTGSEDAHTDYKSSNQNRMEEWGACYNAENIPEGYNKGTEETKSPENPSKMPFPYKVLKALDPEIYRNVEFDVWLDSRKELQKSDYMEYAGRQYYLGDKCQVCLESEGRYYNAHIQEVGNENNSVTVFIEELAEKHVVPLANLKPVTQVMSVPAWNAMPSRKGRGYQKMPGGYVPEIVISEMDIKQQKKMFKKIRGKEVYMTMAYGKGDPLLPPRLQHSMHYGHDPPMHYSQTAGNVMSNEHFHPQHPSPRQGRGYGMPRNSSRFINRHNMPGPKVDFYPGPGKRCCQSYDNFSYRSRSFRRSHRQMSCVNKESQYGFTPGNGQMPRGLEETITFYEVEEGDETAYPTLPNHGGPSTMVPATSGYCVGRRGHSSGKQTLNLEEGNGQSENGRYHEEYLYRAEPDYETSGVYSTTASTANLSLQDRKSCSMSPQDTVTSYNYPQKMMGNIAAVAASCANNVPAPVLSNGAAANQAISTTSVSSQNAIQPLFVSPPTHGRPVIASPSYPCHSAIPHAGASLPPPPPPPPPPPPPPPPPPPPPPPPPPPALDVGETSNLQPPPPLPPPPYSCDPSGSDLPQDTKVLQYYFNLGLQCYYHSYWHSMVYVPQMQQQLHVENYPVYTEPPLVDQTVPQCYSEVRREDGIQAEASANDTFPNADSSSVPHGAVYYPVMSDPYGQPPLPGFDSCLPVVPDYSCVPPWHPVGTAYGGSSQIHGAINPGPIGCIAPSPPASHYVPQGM
In short: (§1)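 Average log2 ratios of fragment over vehicle were obtained by unpaired t-test from global-median-normalised Spectronaut label-free quantities. Proteins with ≥2 unique peptides were included. HEK293T lysate (495 µg per sample) was treated in triplicate with fragment at 200 µM or vehicle for 3 h, then with Biotin-Ahx-Ub-VS at 0.5 µM final for 1 h, and labelled DUBs were NeutrAvidin-enriched and run by diaPASEF LC-MS/MS.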

ATXN3 = ATXN3 (UniProt P54252)
ATXN3, sequence (P54252 whole entry): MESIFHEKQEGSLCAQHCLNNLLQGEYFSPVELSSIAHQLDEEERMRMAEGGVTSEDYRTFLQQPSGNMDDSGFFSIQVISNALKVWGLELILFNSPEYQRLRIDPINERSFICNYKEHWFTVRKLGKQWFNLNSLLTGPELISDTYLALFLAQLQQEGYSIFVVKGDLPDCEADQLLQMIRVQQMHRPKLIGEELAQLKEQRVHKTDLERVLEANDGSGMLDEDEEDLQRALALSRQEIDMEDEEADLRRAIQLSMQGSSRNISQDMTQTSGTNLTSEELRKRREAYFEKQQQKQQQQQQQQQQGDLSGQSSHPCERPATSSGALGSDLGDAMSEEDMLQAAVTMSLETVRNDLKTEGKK
In short: as §1

BAP1 = molecular target: T2, BAP1 (UniProt Q92560)
T2 sequence (whole entry): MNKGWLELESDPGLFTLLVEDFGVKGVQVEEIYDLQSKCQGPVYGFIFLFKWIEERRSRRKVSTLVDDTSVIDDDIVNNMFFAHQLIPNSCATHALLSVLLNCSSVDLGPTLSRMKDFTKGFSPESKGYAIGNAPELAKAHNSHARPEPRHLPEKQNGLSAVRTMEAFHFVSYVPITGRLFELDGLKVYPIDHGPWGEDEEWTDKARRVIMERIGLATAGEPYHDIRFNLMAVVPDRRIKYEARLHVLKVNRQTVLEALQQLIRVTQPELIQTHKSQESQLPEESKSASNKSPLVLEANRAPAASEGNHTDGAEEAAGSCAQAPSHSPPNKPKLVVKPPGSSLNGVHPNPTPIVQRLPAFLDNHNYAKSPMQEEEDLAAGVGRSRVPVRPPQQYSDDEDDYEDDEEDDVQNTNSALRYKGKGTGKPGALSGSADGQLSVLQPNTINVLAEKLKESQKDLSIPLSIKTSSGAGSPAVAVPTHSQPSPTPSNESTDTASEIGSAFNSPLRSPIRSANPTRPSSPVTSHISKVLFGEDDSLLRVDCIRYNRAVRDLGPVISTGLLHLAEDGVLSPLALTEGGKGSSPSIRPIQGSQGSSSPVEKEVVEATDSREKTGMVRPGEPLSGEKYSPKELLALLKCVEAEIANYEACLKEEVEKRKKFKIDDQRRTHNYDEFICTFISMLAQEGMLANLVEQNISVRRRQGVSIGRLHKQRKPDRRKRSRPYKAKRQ
In short: as §1

EIF3F = EIF3F (UniProt O00303)
EIF3F, sequence (O00303 whole entry): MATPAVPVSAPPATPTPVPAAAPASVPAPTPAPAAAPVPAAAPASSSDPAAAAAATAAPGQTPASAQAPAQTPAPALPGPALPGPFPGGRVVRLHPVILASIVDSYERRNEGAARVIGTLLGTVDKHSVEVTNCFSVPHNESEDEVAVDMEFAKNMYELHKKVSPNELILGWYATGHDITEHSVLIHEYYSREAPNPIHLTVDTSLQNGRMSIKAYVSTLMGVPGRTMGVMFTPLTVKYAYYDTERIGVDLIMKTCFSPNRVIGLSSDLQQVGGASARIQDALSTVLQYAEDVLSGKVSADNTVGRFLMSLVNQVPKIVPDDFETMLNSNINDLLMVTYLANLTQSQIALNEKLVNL
In short: as §1

EIF3H = EIF3H (UniProt O15372)
EIF3H, sequence (O15372 whole entry): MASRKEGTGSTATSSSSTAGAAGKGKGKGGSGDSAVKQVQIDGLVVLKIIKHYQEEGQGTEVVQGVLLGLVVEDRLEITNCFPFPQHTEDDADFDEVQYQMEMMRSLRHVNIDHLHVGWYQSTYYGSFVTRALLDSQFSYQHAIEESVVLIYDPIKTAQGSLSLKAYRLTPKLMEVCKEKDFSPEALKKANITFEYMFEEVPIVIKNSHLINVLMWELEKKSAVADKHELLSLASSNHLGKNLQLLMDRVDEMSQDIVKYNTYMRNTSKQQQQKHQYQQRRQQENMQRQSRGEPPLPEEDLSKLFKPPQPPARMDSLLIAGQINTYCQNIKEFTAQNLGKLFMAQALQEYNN
In short: as §1

FAM105A = molecular target: T3, FAM105A (UniProt Q9NUU6)
T3 sequence (whole entry): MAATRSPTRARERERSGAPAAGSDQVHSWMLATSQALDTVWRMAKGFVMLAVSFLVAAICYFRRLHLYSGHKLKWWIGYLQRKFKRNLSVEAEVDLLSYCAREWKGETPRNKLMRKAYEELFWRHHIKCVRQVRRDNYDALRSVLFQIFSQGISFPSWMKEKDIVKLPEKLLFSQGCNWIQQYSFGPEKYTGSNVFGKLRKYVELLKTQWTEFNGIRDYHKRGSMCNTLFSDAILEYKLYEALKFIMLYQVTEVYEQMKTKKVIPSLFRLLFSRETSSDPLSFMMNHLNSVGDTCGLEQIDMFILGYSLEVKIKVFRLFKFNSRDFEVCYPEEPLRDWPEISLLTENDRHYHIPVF
In short: as §1

OTUB1 = OTUB1 (UniProt Q96FW1)
OTUB1, sequence (Q96FW1 whole entry): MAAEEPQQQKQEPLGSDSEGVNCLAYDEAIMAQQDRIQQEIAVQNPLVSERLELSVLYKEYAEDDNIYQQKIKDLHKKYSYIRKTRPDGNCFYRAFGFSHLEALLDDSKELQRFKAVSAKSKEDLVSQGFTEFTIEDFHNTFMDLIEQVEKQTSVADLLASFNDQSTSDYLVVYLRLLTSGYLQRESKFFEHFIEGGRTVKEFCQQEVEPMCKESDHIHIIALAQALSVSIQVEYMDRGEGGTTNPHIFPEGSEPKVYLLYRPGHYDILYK
In short: as §1

OTUD4 = molecular target: T4, OTUD4 (UniProt Q01804)
T4 sequence (whole entry): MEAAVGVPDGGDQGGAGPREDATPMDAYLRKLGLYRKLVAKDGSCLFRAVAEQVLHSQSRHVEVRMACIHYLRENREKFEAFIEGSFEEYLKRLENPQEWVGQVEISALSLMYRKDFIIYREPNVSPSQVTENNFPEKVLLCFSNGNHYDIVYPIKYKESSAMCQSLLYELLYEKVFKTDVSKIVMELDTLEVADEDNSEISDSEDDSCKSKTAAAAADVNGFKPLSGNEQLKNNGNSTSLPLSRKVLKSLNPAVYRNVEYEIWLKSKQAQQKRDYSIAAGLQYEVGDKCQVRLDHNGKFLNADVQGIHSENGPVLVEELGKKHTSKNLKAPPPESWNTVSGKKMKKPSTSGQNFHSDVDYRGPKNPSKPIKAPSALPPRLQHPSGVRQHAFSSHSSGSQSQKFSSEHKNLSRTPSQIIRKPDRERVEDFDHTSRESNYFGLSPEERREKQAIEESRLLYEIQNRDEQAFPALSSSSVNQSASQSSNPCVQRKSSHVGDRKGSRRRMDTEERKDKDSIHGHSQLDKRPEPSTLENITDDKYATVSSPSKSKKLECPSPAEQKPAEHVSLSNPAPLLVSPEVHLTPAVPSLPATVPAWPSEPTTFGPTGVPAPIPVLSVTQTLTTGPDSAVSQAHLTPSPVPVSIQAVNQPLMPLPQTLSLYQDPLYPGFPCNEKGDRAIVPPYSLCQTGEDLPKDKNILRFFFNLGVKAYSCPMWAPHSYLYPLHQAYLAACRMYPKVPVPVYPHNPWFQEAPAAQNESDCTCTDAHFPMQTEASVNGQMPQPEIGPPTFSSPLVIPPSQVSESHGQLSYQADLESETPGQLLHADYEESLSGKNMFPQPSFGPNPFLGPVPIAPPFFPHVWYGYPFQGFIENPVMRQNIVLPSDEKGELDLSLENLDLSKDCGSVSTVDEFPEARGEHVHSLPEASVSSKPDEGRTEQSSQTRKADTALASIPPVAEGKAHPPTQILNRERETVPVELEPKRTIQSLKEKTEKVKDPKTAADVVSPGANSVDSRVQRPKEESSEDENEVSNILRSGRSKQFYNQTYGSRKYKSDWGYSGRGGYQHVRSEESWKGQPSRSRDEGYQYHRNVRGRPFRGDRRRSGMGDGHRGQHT
In short: as §1

OTUD5 = molecular target: T5, OTUD5 (UniProt Q96G74)
T5 sequence (whole entry): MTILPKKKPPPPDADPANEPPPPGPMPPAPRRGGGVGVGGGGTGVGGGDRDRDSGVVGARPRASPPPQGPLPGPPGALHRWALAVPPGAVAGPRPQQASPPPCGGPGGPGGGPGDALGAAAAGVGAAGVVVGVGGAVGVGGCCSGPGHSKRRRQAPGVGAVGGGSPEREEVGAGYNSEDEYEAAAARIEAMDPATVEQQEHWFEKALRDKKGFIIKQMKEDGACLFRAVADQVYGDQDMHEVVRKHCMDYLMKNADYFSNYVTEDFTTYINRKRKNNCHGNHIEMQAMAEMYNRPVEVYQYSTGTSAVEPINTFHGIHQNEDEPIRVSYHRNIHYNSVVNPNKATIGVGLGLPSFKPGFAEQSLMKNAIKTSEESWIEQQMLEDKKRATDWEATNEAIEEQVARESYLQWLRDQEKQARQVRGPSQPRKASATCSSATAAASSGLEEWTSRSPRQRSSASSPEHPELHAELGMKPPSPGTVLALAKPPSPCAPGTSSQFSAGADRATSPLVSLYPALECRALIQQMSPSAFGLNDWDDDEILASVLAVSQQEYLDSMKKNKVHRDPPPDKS
In short: as §1

Measured: log2 ratio of Biotin-Ahx-Ub-VS probe labelling

Cc1ccc(CNC(=O)CCl)nc1C.Cl
active: BAP1 -1.57
inactive: ALG13 -0.419 | ATXN3 -0.055 | EIF3F -0.526 | EIF3H 0.278 | FAM105A -0.225 | OTUB1 -0.192 | OTUD4 -0.29 | OTUD5 -0.221

From the supplement of paper PMC11732987, “Enantioselective OTUD7B fragment discovery through chemoproteomics screening and high-throughput optimisation” (Communications Chemistry, 2025)
